Results on 38 molecules are retold here after PubChem BioAssay (EPA / NIEHS).

Each structure is given as a SMILES string. “And” between values parts separate entries of the source, which are not always exact repeats. Equal values may be shown once. The source holds several records for some structures; these can differ, active in one and inactive in another. The source made the active and inactive calls. The calls were made as follows: active = hit-call score of the fitted dose curve at least 0.9, where 1 is the maximum; inactive = score below 0.9.

Read-out in the test: CD40, CD40 (gene 958)
The experiment in a line: BSK_LPS_CD40: BioMAP Diversity Plus: LPS Assay for CD40 Biomarker Activity (AID 2283076). To be noted: primary human HUVEC with PBMC; actives raise or lower the signal. How it is done:
BSK_LPS is a cell-based, multiplexed-readout assay that uses umbilical vein endothelium and peripheral blood mononuclear cells, a human vascular primary cell co-culture, with measurements taken at 24 hours after chemical dosing in a 96-well plate.BSK_LPS_CD40 is an assay component measured in the BSK_LPS assay. It measures CD40 antibody related to regulation of gene expression using ELISA technology.Data from the assay component BSK_LPS_CD40 was analyzed into 1 assay endpoint. This assay endpoint, BSK_LPS_CD40, was analyzed with bidirectional fitting relative to DMSO as the negative control and baseline of activity. Using a type of binding reporter, gain or loss-of-signal activity can be used to understand changes in the signaling as they relate to the gene CD40. Furthermore, this assay endpoint can be referred to as a primary readout, because this assay has produced multiple assay endpoints where this one serves a signaling function. To generalize the intended target to other relatable targets, this assay endpoint is annotated to the cytokine intended target family, where the subfamily is inflammatory factor.
The levels of cell surface (or secreted, indicated by the prefix "s") biomarker endpoints were measured by ELISA. Overt cytotoxicity to cells in confluent adherent cultures (all systems other than the BT system) was assessed by measuring total protein levels using sulforhodamine B (SRB) staining in parallel cultures at the time of biomarker measurements, indicated as SRB endpoints. For proliferation assays for adherent cell types, individual cell types are cultured at sub-confluence and relative cell numbers quantified by SRB staining at time points optimized for each system (48 h: 3C and CASM3C systems; 72 h: BT and HDF3CGF systems; 96 h: SAg system). SRB was performed by staining cells with 0.1% SRB after fixation with 10% TCA and reading wells at 560 nm.Viability and proliferation of PBMC (T cells) was quantified by Alamar Blue reduction for the SAg and BT systems. For PBMC viability (referred to as PBMC Cytotoxicity within the assay endpoint names), cells were plated (75,000/well in a 96-well plate) and then chemical samples added for 1 h before addition of activators, SEB and TSST-1 (20 ng/mL final concentration each). Cells were incubated for 90 h. Then, Alamar Blue (20 uL/well) (Invitrogen, Cat DAL1100) was added for 6 h, and the plates were read with a fluorescence microplate reader at 546/580 nm (excitation/emission). For PBMC proliferation, cells were plated and activated as above but incubated for only 16 h prior to addition of Alamar Blue. Plates were read after 6 h.
On to `CCNc1nc(NC(C)C)nc(SC)n1`, for which the result was inactive. Consider `Nc1ccc(-c2ccc(N)cc2)cc1`, for which the result was inactive. In general, AC50 refers to the midpoint of the concentration-response curve, whichever way the signal moves. Turning to `Clc1ccc(C(c2ccccc2Cl)C(Cl)(Cl)Cl)cc1` (stereo not given), the concentration at half-maximal activity (AC50) is 19.4 µM (active). As for `Cc1cc(O)ccc1Cl`, the result was inactive. Same read-out and setting: the same measure for `O=C(N[C@H]1CN2CCC1CC2)c1cc2ccoc2cn1`: “inactive”.

For `CCOP(=S)(OCC)SCSC(C)(C)C`, the half-maximal activity concentration (AC50) was 36.2 µM (active).

Turning to `Clc1ccc(Cl)cc1`, the result was inactive. Regarding `CC(C)C(=O)OCC(C)(C)C(OC(=O)C(C)C)C(C)C` (stereo not given), the outcome was inactive. Still for that read-out and setting: the entry for `ClC1=C(Cl)[C@]2(Cl)[C@@H]3[C@H]4C[C@H]([C@@H]5O[C@H]45)[C@@H]3[C@@]1(Cl)C2(Cl)Cl` is “inactive”. With `CC#Cc1cc(C)nc(Nc2ccccc2)n1`, the outcome was inactive.

As to `O=C(O)C(F)(F)C(F)(F)C(F)(F)C(F)(F)C(F)(F)C(F)(F)C(F)(F)C(F)(F)F`, the outcome was inactive; the AC50 is 48.3 µM (active) and 45.1 µM (active). Consider `Oc1ccc(C(c2ccc(O)cc2)(C(F)(F)F)C(F)(F)F)cc1`, for which the half-maximal activity concentration (AC50) was 18 µM (active). `CCCN(CCC)N=O`: the result was inactive.

`CCOCCOC(C)=O`: the outcome was inactive. Turning to `Sc1ccccc1`, the result was inactive. The same measure, in the same setting: the entry for `CCSC(=O)N(CC)C1CCCCC1` is “inactive”.

Regarding `Cc1cccc(C)c1N`, the outcome was inactive. Consider `c1ccc(-c2ccccc2)cc1`, for which the result was inactive. Take `C=CC(=O)NCNC(=O)C=C`: the result was inactive. The same measure, in the same setting: the same measure for `CN(C)c1nc(=O)n(C2CCCCC2)c(=O)n1C`: “inactive”; for `CC1=C2C[C@H]3[C@@H](CC=C4C[C@@H](O)CC[C@@]43C)[C@@H]2CC[C@]12O[C@@H]1C[C@H](C)CN[C@H]1[C@H]2C`: “inactive”.

With `Oc1c(Cl)c(Cl)c(Cl)c(Cl)c1Cl`, the AC50 is 10.2 µM (active) and 15.2 µM (active). Turning to `CCCCCCOC(=O)c1ccccc1C(=O)OCCCCCC`, the result was inactive. On to `CCC(=O)O[C@H]1CC[C@H]2[C@@H]3CCC4=CC(=O)CC[C@]4(C)[C@H]3CC[C@]12C`, for which the AC50 was 28 µM (active). In the case of `ClC1=C(Cl)[C@]2(Cl)[C@@H]3[C@@H](Cl)[C@H]4O[C@H]4[C@@H]3C1(Cl)C2(Cl)Cl`, the result was inactive. On the same count and under the same terms, the entry for `O=S(=O)(O)C(F)(F)C(F)(F)C(F)(F)C(F)(F)C(F)(F)C(F)(F)F` is “inactive”. Take `CC(C)(c1ccccc1)c1ccc(O)cc1`: the AC50 is 32.5 µM (active).

Consider `ClC1=C(Cl)[C@]2(Cl)[C@@H]3[C@@H]4C[C@@H]([C@H]5O[C@@H]45)[C@@H]3[C@@]1(Cl)C2(Cl)Cl`, for which the outcome was inactive.

For `CCC(C)(CC)c1cc(NC(=O)c2c(OC)cccc2OC)on1`, the outcome was inactive. As for `O=C(O)C(F)(F)C(F)(F)C(F)(F)C(F)(F)C(F)(F)C(F)(F)C(F)(F)C(F)(F)C(F)(F)F`, the result was inactive; the concentration at half-maximal activity (AC50) was 30 µM (active) and 49.1 µM (active). As for `O=C(NC(=O)c1c(F)cccc1F)Nc1cc(Cl)c(OC(F)(F)C(F)F)c(Cl)c1`, the outcome was inactive. Turning to `Clc1ccc(C(Cl)(Cl)Cl)cc1`, the outcome was inactive. Turning to `CCOC(=O)C(O)(c1ccc(Cl)cc1)c1ccc(Cl)cc1`, the concentration at half-maximal activity (AC50) is 26.1 µM (active). Turning to `O=C(O)C(F)(F)C(F)(F)C(F)(F)C(F)(F)C(F)(F)F`, the outcome was inactive. Consider `Cc1cc2c3c(c1)C(c1ccccc1)=N[C@@H](NC(=O)c1ccncc1)C(=O)N3CC2`, for which the half-maximal activity concentration (AC50) is 3.97 µM (active).

Consider `CCC(C)(c1ccc(O)cc1)c1ccc(O)cc1`, for which the half-maximal activity concentration (AC50) was 20 µM (active). As to `NS(=O)(=O)C(F)(F)C(F)(F)C(F)(F)C(F)(F)C(F)(F)C(F)(F)C(F)(F)C(F)(F)F`, the AC50 was 23.9 µM (active) and 39.6 µM (active) and 39.1 µM (active). Turning to `C1CC2OC2CC1C1CO1` (stereo not given), the outcome was inactive.
